Structures are written as SMILES. Where “and” joins values, the source holds several entries; their conditions need not be identical. Equal entries are not always repeated. Hit rate of the full screen: of about 16,000 compounds, about 5,100 (32%) were called active. Another 25% or so got no clear call; they are omitted. This is one part of the list. Unmarked numbers belong to inactive results. The call rests on the fitted dose curve; in most records, active means well fitted curve in the direction sought with a large enough effect; inconclusive means small, poorly fitted or top-dose-only effect, or effect the other way; inactive means no such curve, though single readings can be large or run the other way.

A word on the AC50: it is the concentration giving half of the maximal activity seen.
On the % scale 0 is the no-effect control and ±100 the full control effect.

The assay deals with Cytochrome P450 3A4 (Homo sapiens) (UniProt P08684). As to the kind of experiment: Cytochrome panel assay with activity outcomes. The conditions noted are these: recombinant CYP, pro-luciferin dealkylation, luminescence, p450-cyp3a4; series mostly up to 57.1 µM.
Chain of Cytochrome P450 3A4 (Homo sapiens) (P08684 whole entry, looked up): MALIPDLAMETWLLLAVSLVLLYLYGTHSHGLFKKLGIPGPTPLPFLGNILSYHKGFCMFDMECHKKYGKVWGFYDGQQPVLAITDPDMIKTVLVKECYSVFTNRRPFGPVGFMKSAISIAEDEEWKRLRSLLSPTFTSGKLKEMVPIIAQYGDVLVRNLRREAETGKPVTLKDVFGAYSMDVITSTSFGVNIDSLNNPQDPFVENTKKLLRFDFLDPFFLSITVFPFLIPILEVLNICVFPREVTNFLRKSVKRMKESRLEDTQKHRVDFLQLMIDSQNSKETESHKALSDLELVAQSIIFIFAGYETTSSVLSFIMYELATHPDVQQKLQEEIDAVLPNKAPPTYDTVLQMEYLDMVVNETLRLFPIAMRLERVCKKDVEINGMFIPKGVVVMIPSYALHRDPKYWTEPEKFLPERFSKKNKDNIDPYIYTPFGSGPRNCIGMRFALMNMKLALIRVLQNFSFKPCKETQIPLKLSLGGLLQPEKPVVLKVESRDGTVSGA
As for `O=C(NC1CCCCC1)C(c1cccs1)N(C(=O)C(F)(F)F)c1ccccc1` (centres undefined), the AC50 is 7.08 µM (active).
Turning to `Cc1cc2ccc(OC(=O)c3ccc(N=C(N)N)cc3)cc2oc1=O`, the activity, negative = inhibition was -27.2% [at 11.4 µM].
Take `Clc1ccc(COc2ccccn2)cc1Cl`: the activity, negative = inhibition is -7.19% [at 2.29 µM].
`Cc1c(NC(=O)CN2C(=O)C3C4C=CC(C4)C3C2=O)c(=O)n(-c2ccccc2)n1C` (centres undefined): the AC50 is 22.4 µM (active).
In the case of `CCN1C(=O)[C@H]2[C@H]3[C@H](O)[C@H](O)C/C(=N/OC[C@@H](O)COCc4ccco4)[C@@H]3CC[C@@H]2C1=O`, the activity, negative = inhibition was -23.4% [at 11.4 µM] and -18.4% [at 11.4 µM].
`Cc1ccccc1-c1nc(Nc2ccncc2)c2ccccc2n1`: the AC50 was 6.31 µM (active).
For `COc1ccc2nc3cc(Cl)ccc3c(Nc3ccc(O)c(CN4CCN(C)CC4)c3)c2c1`, the activity, negative = inhibition is 2.77% [at 11.4 µM].
Consider `COc1ccc(C2Nc3ccccc3C(=O)N2Cc2ccco2)cc1COc1ccc([N+](=O)[O-])cc1` (centres undefined), for which the AC50 was 4.47 µM (active).
Consider `COc1ccccc1CN1CC2(CCN(S(=O)(=O)c3ccccc3)CC2)C1`, for which the half-maximal activity concentration (AC50) is 20 µM (active).
Regarding `Cc1c(Br)c([N+](=O)[O-])nn1C(C)C(=O)Nc1nccs1` (centres undefined), the AC50 is 20 µM (active).
For `CCCC1CCC(c2ccc(C(N)=O)cc2)CC1` (centres undefined), the AC50 entry is “inactive”.
On to `O=C(N/N=C\c1cn(-c2ccccc2)nc1-c1ccccc1)c1ccc2c(c1)OCO2`, for which the AC50 was 1.58 µM (active).
For `NC1=NC2(CCCCC2)N=C(Nc2ccc(F)cc2F)N1`, the AC50 entry is “inactive”.
`C/C(CCN1CCCc2nc(C)c(C)cc21)=N\OC[C@@H](O)[C@@H]1O[C@@H]2OC(C)(C)O[C@@H]2[C@H]1O`: the activity, negative = inhibition is -10.8% [at 11.4 µM].
For the compound `Cc1ncn(-c2ccccc2O)c1C`, the activity, negative = inhibition is -10.7% [at 11.4 µM].
For `O=C(Nc1cccc2ccccc12)/C(=C/c1ccc([N+](=O)[O-])cc1)NC(=O)c1ccccc1`, the AC50 was 1.12 µM (active).
For the compound `CC(C)(C)OC(=O)NCCc1nnc(SCC(=O)Nc2cccc(Cl)c2)o1`, the concentration at half-maximal activity (AC50) was 11.2 µM (active).
On to `COc1ccc(CCN2C(=O)C(Oc3ccccc3C)C2c2ccc3c(c2)OCO3)cc1OC` (centres undefined), for which the AC50 is 0.501 µM (active).
Take `Clc1ccc2c(N3CCC(CCC4CCN(c5ncnc6cc(Cl)ccc56)CC4)CC3)ncnc2c1`: the activity, negative = inhibition is -31.6% [at 11.4 µM].
For `O=C(O)C1CCN(c2ncccn2)CC1`, the AC50 result is “inactive”.
Regarding `CO/N=C(\C)CCN1CCCc2nc(C)c(C)cc21`, the activity, negative = inhibition was -26.4% [at 11.4 µM].
As for `COc1cccc(Nc2ncc3nc(-c4cccs4)c(=O)n(Cc4cccs4)c3n2)c1`, the AC50 result was “inactive”.
The same measure, in the same setting: the value for `COc1ccc(S(=O)(=O)N2CCC(NC(=O)Nc3ccc(C)cc3)CC2)cc1` was 8.91 µM (active); that for `CCc1c(C)nc2ccc(Br)cc2c1Cl` was “inactive”.
Take `O=C(O)C1=CCCNC1`: the AC50 result is “inactive”.
With `Cc1nn(C(=O)CN2C(=O)c3ccccc3C2=O)c(C)c1Br`, the AC50 result was “inactive”.
Consider `Cc1cc(C)cc(Oc2coc3cc(OC(=O)c4cccs4)ccc3c2=O)c1`, for which the AC50 result was “inactive”.
`CCOC(=O)c1c(C)[nH]c(C(=O)OCC(=O)NC2CCS(=O)(=O)C2)c1C` (centres undefined): the AC50 entry was “inactive”.
On to `CN1CCc2c(c3c(n2C)CCN(C)[C@H]3c2ccccc2F)[C@@H]1c1ccccc1F`, for which the AC50 is 7.94 µM (active).
As for `CC(Cc1ccccc1)NC(=O)CSc1nc2nc3c(cc2c(=O)n1-c1ccccc1)COC(C)(C)C3` (centres undefined), the AC50 was 7.94 µM (active).
On to `COc1ccc(-n2ccnc2SCC(=O)Nc2ccccc2)cc1`, for which the AC50 is 11.2 µM (active).
Take `CSc1nsc(/C=C/Nc2ccc(Cl)cc2)c1C#N`: the concentration at half-maximal activity (AC50) was 8.91 µM (active).
`COc1cccc([C@H]2Oc3ccc(OC)cc3/C(=N\O[C@@H]3O[C@H](COC(C)=O)[C@H](OC(C)=O)[C@H](OC(C)=O)[C@H]3OC(C)=O)[C@@H]2O)c1`: the concentration at half-maximal activity (AC50) is 3.16 µM (active).
As for `Cc1ccc(S(=O)(=O)N(CC(=O)NCCC2=CCCCC2)Cc2ccccc2F)cc1`, the activity, negative = inhibition was -9.36% [at 2.29 µM].
In the case of `COCOc1cc(OC)ccc1C(=O)/C=C\c1ccc2c(c1)OCO2`, the concentration at half-maximal activity (AC50) was 1 µM (active).
Still for that read-out and setting: the value for `O=C(c1cc(C(F)(F)F)cc(C(F)(F)F)c1)N1CCC[C@@]2(CCN(Cc3ccccc3)C2)C1` was 5.01 µM (active); that for `N[C@@H](CO)C(=O)O` was “inactive”; that for `C=C[C@@]1(C)CC(=O)[C@@]2(O)[C@@]3(C)[C@@H](O)CCC(C)(C)[C@@H]3[C@H](OC(=O)CCN(C)C)[C@H](OC(C)=O)[C@@]2(C)O1` was 2.51 µM (active).
On to `O=C(O)c1ccccc1Nc1cccc(OCc2ccc3ccccc3n2)c1`, for which the AC50 is 1.58 µM (active).
Consider `Clc1ccc2c(NCCNC3CCCCC3)ccnc2c1`, for which the activity, negative = inhibition was -5.83% [at 11.4 µM].
Regarding `COc1cccc(C(=O)N2N=C(c3cccc(OC)c3)CC2(O)C(F)(F)F)c1` (centres undefined), the concentration at half-maximal activity (AC50) is 7.94 µM (active).
Consider `COc1ccc(C(=O)c2ccccc2)cc1Br`, for which the AC50 entry is “inactive”.
Same read-out and setting: the value for `O=C(CSc1nc2ccccc2[nH]1)NCCN1CCCCC1` was “inactive”; that for `CCC/C=C(\CCC)C(NP(=O)(c1ccccc1)c1ccccc1)c1ccc(C(F)(F)F)cc1` (centres undefined) was 3.16 µM (active).

Values taken from PubChem BioAssay AID1851 (National Center for Advancing Translational Sciences (NCATS), 2009).
